From the supplement of paper PMC10338343
± gives the standard deviation.

System: EfPiwi piRISC loaded with L1MC piRNA (26 nt)
Assay: pre-steady-state target cleavage rate (min^-1); auxiliary factor: none (no Gtsf1); guide: L1MC piRNA 5'p-UAACUAAAUACUAUGCAAGCUGUAGG; MIWI and MILI are mouse PIWI proteins and EfPiwi is from a freshwater sponge; tags in brackets are library labels; higher = faster piRNA-guided slicing of the target
Procedure: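 Cleave-'n-Seq: a library of target RNAs (target site in constant flanks) at […] was incubated with 1 nM active freshwater sponge Ephydatia fluviatilis Piwi piRISC (synthetic 5'-monophosphorylated piRNA guide) with or without 500 nM EmGtsf1 at 33 °C for 1 min to 16 h. Uncleaved targets were sequenced and the pooled three trials fitted to a burst-and-steady-state model to give the pre-steady-state cleavage rate (min^-1). Sequence is the target site only. Fits with R² ≤ 0 are excluded.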

UCCUGGAUCAGCUUCGUUAGUAUUUUCAAA and UCCUGGAUGUCGAACGUAUGUAUUUGAGUUA cannot be ordered by “pre-steady-state target cleavage rate” value: < 0.0001 for the first, < 0.0001 for the second.

UCCUGGAUGUCCUUCGUUAGUAUUUAGUUA and UCCUGGAUGUCGAAGCAUAGUAUUUAGUCA cannot be ordered by “pre-steady-state target cleavage rate” value: < 0.0001 for the first, < 0.0001 for the second.

UCCUGGAUCAGCUUGCAUAGCAUUUAGUUA and UCCUGGAUCAGCUUGCAUAGUAUGUAGUUA are within error of each other in “pre-steady-state target cleavage rate” value: 0.00546 ± 0.0038 for the first, 0.0179 ± 0.0092 for the second.

UCCUGGAUGUCGAACCAUUGUAUUUAGUUA and UCCUGCUACAGCUUGGUAAGUAUUUAGAAA cannot be ordered by “pre-steady-state target cleavage rate” value: < 0.0001 for the first, < 0.0001 for the second.

UCCUGGAUGUCGAACGUUCGUAUUUAGUUA and UCCUGGAUGUCGAACGUUAGUUUUUUGUUA cannot be ordered by “pre-steady-state target cleavage rate” value: < 0.0001 for the first, < 0.0001 for the second.

UCCUGGAUGUCCUUGCUAAGUAUUUAGUUA and “UCCUGGAUGUCGAACGUUAGUAUUUAGUUU [g2:g13:cont:t1U]” cannot be ordered by “pre-steady-state target cleavage rate” value: < 0.0001 for the first, < 0.0001 for the second.

UCCUGGAUCAGCUUGGAUAGUAUUUACAAA and UCCUGGAACAGCUUGCAUUCUAUUUACAAA cannot be ordered by “pre-steady-state target cleavage rate” value: < 0.0001 for the first, < 0.0001 for the second.

UCCUGGAUGUCGAACGUAUCUAUUUGGUUA and UCCUGGAUGAGCUUGCAUAGUAAUUAGAAA cannot be ordered by “pre-steady-state target cleavage rate” value: < 0.0001 for the first, < 0.0001 for the second.

UCCUGGAUGUCGAACGUUACUAUUAAGUUA and UCCUGGAUGUCGAUCCAUAGUAUUUACUUA cannot be ordered by “pre-steady-state target cleavage rate” value: < 0.0001 for the first, < 0.0001 for the second.

Compared with UCCUCCUACAGCUUGCAUUCUAUUUUCAAA, UCCUGGAUCAGCUUGCAUAGUAGUUAGUUA is higher in “pre-steady-state target cleavage rate” value: < 0.0001 for the first, 0.0324 ± 0.012 for the second.

UCCUGGAUGUCGAACGAUAUAUUUAGUUA and UCCUGGAUGUCGAACCAUUCAAUUUAGUUA cannot be ordered by “pre-steady-state target cleavage rate” value: < 0.0001 for the first, < 0.0001 for the second.

UCCUGGAUGUCGUUCAUAGUAUUUAGUUA and UCCUGGAUGUCGAACGUAAUGUAUUUAGUUA cannot be ordered by “pre-steady-state target cleavage rate” value: < 0.0001 for the first, < 0.0001 for the second.

UCCUGGAUGUCCUUGCAUUCAAUUUAGUAA and “UCCUGGAUGUCGAACGAUAGUAUUUAGUUU [g2:g14:cont:t1U]” cannot be ordered by “pre-steady-state target cleavage rate” value: < 0.0001 for the first, < 0.0001 for the second.

Compared with UCCUGGAUGUCGAACGUAUGAAUUUAGAUA, UCCUGGAUGAGCUUGCAUAGUAGUUAGUUA is higher in “pre-steady-state target cleavage rate” value: < 0.0001 for the first, 0.00517 ± 0.0042 for the second.

UCCUGCUACAGGAAGCAUAGUAUUUACAAA and UCCUGGAACAGCUUCCAUAGUAUUAAGUUA cannot be ordered by “pre-steady-state target cleavage rate” value: < 0.0001 for the first, < 0.0001 for the second.

Going from UCCUGCUACAGCUUGGAUAGUAUUUACAAA to UCCUGGGACAGCUUGCAUAGUAUUUAGUUA, the “pre-steady-state target cleavage rate” value rises from < 0.0001 to 0.00525 ± 0.0051.

UCCUGGAUGUCGAACGUUAGUAAAUAGUUA and UCCUGGAUGUCGAACGAUAGUAUUUGGUUA cannot be ordered by “pre-steady-state target cleavage rate” value: < 0.0001 for the first, < 0.0001 for the second.

UCCUGGAUGUCGAACGUAUGUAUUUAGUAA and UCCUGGAUGUCGAUCCAUAGUAAUUAGUUA cannot be ordered by “pre-steady-state target cleavage rate” value: < 0.0001 for the first, < 0.0001 for the second.

UCCUGGAUGUCGAACGUUAGUUUAUAGUUA and UCCUGGAUGUCGAAGCAAAGUAUUUAGAUA cannot be ordered by “pre-steady-state target cleavage rate” value: < 0.0001 for the first, < 0.0001 for the second.

UCCUGGAUGUCGAUGCAUACUUUUUAGUUA and UCCUGGAUGUCGAUGCAAGUAUUUAGUUA cannot be ordered by “pre-steady-state target cleavage rate” value: < 0.0001 for the first, < 0.0001 for the second.
